Screen size: about 1,000 compounds; about 230 (23%) were called active. About 1% were inconclusive and are not listed. Some of the results follow. Measured potencies and affinities stand elsewhere. Values without a mark were called inactive. How the calls were made is not given here.
molecular target: Long-chain-fatty-acid--AMP ligase FadD28 (Mycobacterium tuberculosis (strain ATCC 25618 / H37Rv)) (UniProt P9WQ59); assay: inhibitors of FadD28 bisubstrate probe binding, dose response, biochemical, fluorescence polarization, cherry-pick (AID 624273); conditions: series mostly up to 50 µM; activity change, negative = inhibition: at the top concentration
Sequence (P9WQ59 whole entry, looked up): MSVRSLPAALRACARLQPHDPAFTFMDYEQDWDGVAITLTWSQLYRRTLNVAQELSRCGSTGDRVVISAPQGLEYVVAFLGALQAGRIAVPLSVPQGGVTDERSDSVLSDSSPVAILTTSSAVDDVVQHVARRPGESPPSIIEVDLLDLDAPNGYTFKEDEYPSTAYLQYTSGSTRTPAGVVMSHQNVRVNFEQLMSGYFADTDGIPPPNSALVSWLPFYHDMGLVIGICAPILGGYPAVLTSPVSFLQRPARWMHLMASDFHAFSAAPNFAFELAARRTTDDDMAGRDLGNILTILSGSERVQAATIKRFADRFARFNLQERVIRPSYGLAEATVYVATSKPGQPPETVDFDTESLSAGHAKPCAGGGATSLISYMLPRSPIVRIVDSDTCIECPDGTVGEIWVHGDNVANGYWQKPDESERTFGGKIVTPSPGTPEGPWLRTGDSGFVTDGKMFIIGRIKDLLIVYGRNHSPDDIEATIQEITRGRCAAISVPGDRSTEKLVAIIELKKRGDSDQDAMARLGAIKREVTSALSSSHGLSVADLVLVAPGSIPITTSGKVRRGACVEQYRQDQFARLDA

Compared with `c1ccc2c(C[C@@H]3CNCCN3CC3CCCCC3)cccc2c1`, `Cc1cc(S(=O)(=O)Nc2c(NC3CCCCC3)c3ccccc3oc2=O)ccc1F` is lower in “activity change, negative = inhibition” value: 11.1% for the first, -1.83% for the second.

First: COC(=O)CSc1nc2ccccc2nc1SCC(=O)OC
Second: CCOC(=O)c1nc(NCc2cccnc2)c2ccccc2n1
The “activity change, negative = inhibition” value of the first is lower: -3.98% for the first, 1.8% for the second.

First: O=[N+]([O-])c1ccc(OCCn2cncn2)cc1
Second: O=[N+]([O-])c1cc(Cl)ccc1Nc1ccccc1
The “activity change, negative = inhibition” value of the first is lower: -11.1% for the first, -3.83% for the second.

Compared with `COC(=O)c1ccc(Cl)c(NS(=O)(=O)c2ccc3c(c2)OCCO3)c1`, `N#Cc1c(NC(=O)c2cccc(S(=O)(=O)Nc3ccc(C(=O)O)cc3)c2)sc2c1CCCC2` is higher in “activity change, negative = inhibition” value: -4.88% for the first, -3.44% for the second.

First: Cc1cc(C)n(CCN(C)C(=O)CCc2nnc(-c3ccc4c(c3)OCO4)o2)n1
Second: CN(Cc1cn(-c2ccccc2)nc1-c1ccc(F)cc1)C(=O)CCC(=O)O
The “activity change, negative = inhibition” value of the first is lower: -9.68% for the first, -1.47% for the second.

Going from `CN(C)C=NCCn1c(N2CCOCC2)nc2c1c(=O)n(C)c(=O)n2C` to `Cn1c(=O)c2c(ncn2CC(=O)N/N=C/c2ccc(Br)s2)n(C)c1=O`, the “activity change, negative = inhibition” value rises from -6.64% to 1.7%.

Compared with `O=C(O)CN1CCN(Cc2ccccc2F)C1=O`, `O=C(O)Cc1csc(-c2ccccc2)n1` is lower in “activity change, negative = inhibition” value: -2.23% for the first, -7.8% for the second.

Going from `C=CCn1c(SCC(N)=O)nnc1-c1cnccn1` to `CCC1CCc2c(sc(NC(=O)CSc3nc(-c4ccco4)cc(C(F)(F)F)n3)c2C#N)C1` (stereo not given), the “activity change, negative = inhibition” value rises from -1.85% to -1.63%.

Going from `Cc1ccc(S(=O)(=O)N(CC(=O)Nc2cc(C)ccc2C)C(=O)N2CCN(C)CC2)cc1` to `CCCN(CC(=O)Nc1ccccc1C)C(=O)CCl`, the “activity change, negative = inhibition” value rises from -11.5% to 0.101%.

First: CN(CC(=O)Nc1ccc(Cl)c(C(F)(F)F)c1)C(=O)c1cccnc1Sc1ccccc1
Second: O=C(CCc1nc2ccccc2c(=O)[nH]1)NCc1ccco1
The “activity change, negative = inhibition” value of the first is higher: 4.04% for the first, -2.48% for the second.

First: O=C(O)c1c(C(=O)O)c(-c2ccc(Br)cc2)n2c1CSC2
Second: Nc1ccc(Cc2ccc(N)c(C(=O)O)c2)cc1C(=O)O
The “activity change, negative = inhibition” value of the first is higher: -0.118% for the first, -2.36% for the second.

Going from `CCCC1SCC(C)(C)NC1=O` (stereo not given) to `CCN(CC)c1nc2n(c(=O)n1)CCO2`, the “activity change, negative = inhibition” value rises from -1.99% to -1.97%.

First: CCCCC(=O)OCC(=O)C1(O)Cc2c(O)c3c(c(O)c2C(OC2CC(NC(=O)C(F)(F)F)C(O)C(C)O2)C1)C(=O)c1c(OC)cccc1C3=O (stereo not given)
Second: CCOC(OCC)c1nc(N)[nH]c(=O)c1CCCCc1ccccc1
The “activity change, negative = inhibition” value of the first is lower: -20.8% for the first, -1.57% for the second.

First: CCC(C)/C=C(C)/C=C/C1=CC2=C(Cl)C(=O)C(C)(OC(C)=O)C(=O)C2=CO1 (stereo not given)
Second: Cn1nc([N+](=O)[O-])c(C(C#N)c2nc3ccccc3n2C)c(Cl)c1=O (stereo not given)
The “activity change, negative = inhibition” value of the first is higher: 0.929% for the first, -23.1% for the second.

Going from `COC1(OC)N=C(N)C2(C#N)C(c3ccc(F)cc3)C12C#N` (stereo not given) to `CC(C)(C)c1ccc(Cn2nnc3c(=O)[nH]c(C4CCCN(C(=O)c5ccco5)C4)nc32)cc1` (stereo not given), the “activity change, negative = inhibition” value rises from -8.68% to -8.56%.
